Experimental findings from PubChem BioAssay (EPA / NIEHS) are described below.

As usually defined, the AC50 is the concentration at which the activity in the assay is half-maximal.

Experiment [1] is described as follows: ATG_TGFb_CIS: Attagene CIS-FACTORIAL HepG2 Assay for human Transforming Growth Factor (TGF) (AID 2282967). Particulars: HepG2 Attagene CIS TGFb reporter, mRNA transcription; actives raise or lower the signal. Put shortly: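 HepG2 cells transiently transfected with cis-promoter-driven multiplexed reporter units; 24 h compound exposure. Reporter mRNA measured by RT-PCR, 6-FAM labeling, HpaI digestion and capillary electrophoresis; bidirectional fit versus DMSO baseline.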

Experiment [2] is described as follows: ATG_VDRE_CIS: Attagene CIS-FACTORIAL HepG2 Assay for human Vitamin D Receptor Element (VDRE) (AID 2282968). Particulars: HepG2 VDRE cis-reporter transcription, actives raise or lower the signal. The method in brief:
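Reporter mRNA induction, quantified by capillary electrophoresis of fluorescently labelled RT-PCR products, was read 24 h after dosing HepG2 cells carrying transiently transfected cis-regulated reporter units; gain or loss relative to DMSO.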

Experiment [3] concerns the target Nuclear receptor subfamily 1 group I member 3 (Homo sapiens) (UniProt Q14994). The experiment can be described thus: ATG_CAR_TRANS: Attagene TRANS-FACTORIAL HepG2 Assay for human Constitutive Androstane Receptor (CAR) (AID 2282969; active = hit-call score of the fitted dose curve at least 0.9, where 1 is the maximum;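 note: activators raise reporter mRNA above DMSO so AC50 marks induction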). Particulars: HepG2 Attagene TRANS-FACTORIAL CAR reporter. Put shortly: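 Readout is reporter mRNA induction, quantified by fluorescent primer extension and capillary electrophoresis after RT-PCR. Cells were HepG2 transiently carrying chimeric NR-Gal4 constructs with GAL4-UAS reporters, treated for 24 h; activity scored upward from DMSO.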

For experiment [4], the target named is Estrogen receptor (Homo sapiens) (UniProt P03372). The experiment can be described thus: ATG_ERa_TRANS: Attagene TRANS-FACTORIAL HepG2 Assay for human Estrogen Receptor alpha (ERa) (AID 2282970; active = hit-call score of the fitted dose curve at least 0.9, where 1 is the maximum). As to conditions: HepG2 Attagene TRANS ERa GAL4 reporter, mRNA. Put shortly: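 Transactivation via ERa-Gal4 chimera in HepG2; 24 hour incubation; reporter mRNA detected by fluorescence RT-PCR and capillary electrophoresis.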

The target of experiment [5] is X-box-binding protein 1 (Homo sapiens) (UniProt P17861). In words: ATG_Xbp1_CIS: Attagene CIS-FACTORIAL HepG2 Assay for human X-box Binding Protein 1 (XBP1) (AID 2282972). Particulars: HepG2 XBP1 cis-element reporter, Attagene multiplex; actives raise or lower the signal. The method in brief:
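HepG2, transient MRTU transfection (cis-promoter driven), 24 h compound exposure. Total RNA → oligo(dT) RT → PCR → 6-FAM labeling → HpaI cut → CE. Bidirectional fit vs DMSO.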

Experiment [6] is described as follows: ATG_M_19_TRANS: Attagene TRANS-FACTORIAL HepG2 Assay for M19 Transcription Factor (Internal Marker) (AID 2282974; active = hit-call score of the fitted dose curve at least 0.9, where 1 is the maximum). As to conditions: HepG2 Attagene TRANS-FACTORIAL M19 internal marker reporter. Put shortly: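 Using RT-PCR and capillary electrophoresis, reporter mRNA from transiently transfected human HepG2 cells was quantified following 24 h exposure; activity was fitted in the positive direction against DMSO.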

A short description of experiment [7]: ATG_GAL4_TRANS: Attagene TRANS-FACTORIAL HepG2 Assay for GAL4 (Internal Marker) (AID 2282976; active = hit-call score of the fitted dose curve at least 0.9, where 1 is the maximum). As to conditions: HepG2 Attagene TRANS GAL4 internal marker reporter. Here is the method:
ATG_TRANS is a cell-based, multiplexed-readout assay that uses HepG2, a human liver cell line, with measurements taken at 24 hours after chemical dosing in a 24-well plate.ATG_GAL4_TRANS is one of 30 assay component(s) measured or calculated from the ATG_TRANS assay. It is designed to make measurements of mRNA induction, a form of inducible reporter, as detected with fluorescence intensity signals by Reverse transcription polymerase chain reaction (RT-PCR) and Capillary electrophoresis technology.Data from the assay component ATG_GAL4_TRANS was analyzed into 1 assay endpoint. This assay endpoint, ATG_GAL4_TRANS, was analyzed in the positive analysis fitting direction relative to DMSO as the negative control and baseline of activity. Using a type of inducible reporter, measures of mRNA for gain-of-signal activity can be used to understand the background control at the transcription factor-level as they relate to the gene . Furthermore, this assay endpoint can be referred to as a secondary readout, because this assay has produced multiple assay endpoints where this one serves a background control function. To generalize the intended target to other relatable targets, this assay endpoint is annotated to the background measurement intended target family, where the subfamily is baseline control.
Human liver HepG2 cells are transiently transfected with multiple reporter transcription units (MRTUs) in 6-well plates using FuGene 6 reagent (Roche; 3 ml FuGene/1 mg DNA). The MRTU constructs are regulated by a cis-regulating element (promoter). […] A major difference between the CIS and TRANS system is that in CIS activities of endogenous TFs are measured, whereas the TRANS assay evaluates changes in activities of exogenous, chimeric NR-Gal4 proteins. […] At the end of 24 hour incubation, total RNA was isolated using TriZol reagent (Invitrogen). The isolated RNA is then reverse-transcribed using oligo(dT) primer and Mo-MLV reverse transcriptase (Invitrogen) with DNAse I (Ambion) treatment for 30 min. The one-tenth of the produced cDNA was amplified by PCR using Taq DNA polymerase (Invitrogen) and two reporter sequence-specific primers. The PCR products were fluorescently labeled by primer extension with 6-arboxyfluorescein (6-FAM) 5'-labeled reporter sequence-specific primer (2 min at 95 C, 20 s at 68 C and 10 min at 72 C) and these products were digested with 5U of HpaI (New England Biolabs) for 2h at 37 C. The fragments were purified using Qiaquick PCR columns (Qiagen), analyzed on an ABI 3130xL genetic analyzer (Applied Biosystems) with peak positions identified by using a set of X-rhodamine (ROX)-labeled MapMarker1000 molecular weight standards (BioVentures). The raw capillary electrophoresis data was processed using Attagraph software (Attagene).

In experiment [8] the target is Androgen receptor (Homo sapiens) (UniProt P10275). In words: ATG_AR_TRANS: Attagene TRANS-FACTORIAL HepG2 Assay for human Androgen Receptor (AR) (AID 2282973; active = hit-call score of the fitted dose curve at least 0.9, where 1 is the maximum). As to conditions: HepG2 Attagene TRANS-FACTORIAL AR reporter transcription. Put shortly:
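Transfected HepG2, 24 h treatment, chimeric NR-Gal4 driving GAL4-UAS reporters. mRNA induction by RT-PCR/capillary electrophoresis fluorescence; DMSO as negative control and baseline.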

Experiment [9] concerns the target Steroid hormone receptor ERR1 (Homo sapiens) (UniProt P11474). In words: ATG_ERRa_TRANS: Attagene TRANS-FACTORIAL HepG2 Assay for human Estrogen-Related Receptor alpha (ERRa) (AID 2282971; active = hit-call score of the fitted dose curve at least 0.9, where 1 is the maximum). As to conditions: HepG2 Attagene TRANS reporter, ERRa transactivation. The method in brief: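 HepG2 cells were transiently transfected with multiple GAL4-UAS reporter units, then dosed with compound for 24 h. Total RNA was reverse-transcribed, reporter cDNA PCR-amplified and fluorescently labelled, and fragments resolved by capillary electrophoresis; induction was compared with DMSO.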

Inconclusive results are not listed. More than one record can exist for a structure, and the calls need not agree. The source made the active and inactive calls. Rule for the calls, unless noted: active = hit-call score of the fitted dose curve at least 0.9, where 1 is the maximum; inactive = score below 0.9.

Nuclear receptor subfamily 1 group I member 3 (Homo sapiens), sequence (Q14994 whole entry, looked up, the tested form may be a part): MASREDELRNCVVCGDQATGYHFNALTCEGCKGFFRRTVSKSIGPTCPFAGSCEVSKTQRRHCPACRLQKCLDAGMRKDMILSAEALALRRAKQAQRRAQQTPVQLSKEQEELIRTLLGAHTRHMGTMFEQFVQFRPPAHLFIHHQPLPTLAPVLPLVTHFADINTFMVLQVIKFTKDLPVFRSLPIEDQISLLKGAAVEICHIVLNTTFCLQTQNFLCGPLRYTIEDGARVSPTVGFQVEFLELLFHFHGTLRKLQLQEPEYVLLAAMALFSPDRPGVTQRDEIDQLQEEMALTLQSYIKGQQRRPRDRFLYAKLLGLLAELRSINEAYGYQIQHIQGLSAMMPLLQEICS
Estrogen receptor (Homo sapiens), sequence (P03372 whole entry, looked up, the tested form may be a part): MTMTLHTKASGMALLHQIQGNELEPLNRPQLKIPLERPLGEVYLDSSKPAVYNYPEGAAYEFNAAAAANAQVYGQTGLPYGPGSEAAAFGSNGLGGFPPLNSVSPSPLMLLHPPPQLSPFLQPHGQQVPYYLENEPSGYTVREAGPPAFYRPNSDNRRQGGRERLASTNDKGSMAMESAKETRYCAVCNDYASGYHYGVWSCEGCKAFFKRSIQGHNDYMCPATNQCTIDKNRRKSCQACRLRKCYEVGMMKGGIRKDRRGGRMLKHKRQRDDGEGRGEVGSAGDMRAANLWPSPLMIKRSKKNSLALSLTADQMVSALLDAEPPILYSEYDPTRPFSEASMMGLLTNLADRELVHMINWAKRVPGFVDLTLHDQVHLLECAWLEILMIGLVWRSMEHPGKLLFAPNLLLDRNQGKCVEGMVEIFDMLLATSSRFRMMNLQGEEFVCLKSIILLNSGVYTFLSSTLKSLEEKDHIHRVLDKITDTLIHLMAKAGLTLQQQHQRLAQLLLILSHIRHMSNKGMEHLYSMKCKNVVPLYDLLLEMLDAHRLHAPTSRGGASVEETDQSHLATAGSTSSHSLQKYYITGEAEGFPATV
X-box-binding protein 1 (Homo sapiens), sequence (P17861 whole entry, looked up): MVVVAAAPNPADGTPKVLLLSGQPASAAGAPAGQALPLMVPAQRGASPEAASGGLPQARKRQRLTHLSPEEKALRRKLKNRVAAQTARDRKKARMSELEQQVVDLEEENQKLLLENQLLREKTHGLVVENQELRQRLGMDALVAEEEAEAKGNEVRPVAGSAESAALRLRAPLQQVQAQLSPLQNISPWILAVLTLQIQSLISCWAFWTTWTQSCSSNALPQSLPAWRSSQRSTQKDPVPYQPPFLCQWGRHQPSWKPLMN
Steroid hormone receptor ERR1 (Homo sapiens), sequence (P11474 whole entry, looked up, the tested form may be a part): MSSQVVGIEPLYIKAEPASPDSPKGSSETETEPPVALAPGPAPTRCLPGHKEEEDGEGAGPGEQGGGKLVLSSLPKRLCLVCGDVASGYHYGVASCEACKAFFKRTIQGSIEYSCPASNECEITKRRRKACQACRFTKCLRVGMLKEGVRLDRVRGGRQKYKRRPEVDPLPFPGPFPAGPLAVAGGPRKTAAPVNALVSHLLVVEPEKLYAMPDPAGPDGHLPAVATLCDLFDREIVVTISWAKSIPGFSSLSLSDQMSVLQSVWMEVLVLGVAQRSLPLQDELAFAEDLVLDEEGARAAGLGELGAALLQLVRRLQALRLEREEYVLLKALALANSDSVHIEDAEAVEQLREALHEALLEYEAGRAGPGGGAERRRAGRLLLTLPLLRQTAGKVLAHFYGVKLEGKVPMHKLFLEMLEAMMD
Androgen receptor (Homo sapiens), sequence (P10275 whole entry, looked up, the tested form may be a part): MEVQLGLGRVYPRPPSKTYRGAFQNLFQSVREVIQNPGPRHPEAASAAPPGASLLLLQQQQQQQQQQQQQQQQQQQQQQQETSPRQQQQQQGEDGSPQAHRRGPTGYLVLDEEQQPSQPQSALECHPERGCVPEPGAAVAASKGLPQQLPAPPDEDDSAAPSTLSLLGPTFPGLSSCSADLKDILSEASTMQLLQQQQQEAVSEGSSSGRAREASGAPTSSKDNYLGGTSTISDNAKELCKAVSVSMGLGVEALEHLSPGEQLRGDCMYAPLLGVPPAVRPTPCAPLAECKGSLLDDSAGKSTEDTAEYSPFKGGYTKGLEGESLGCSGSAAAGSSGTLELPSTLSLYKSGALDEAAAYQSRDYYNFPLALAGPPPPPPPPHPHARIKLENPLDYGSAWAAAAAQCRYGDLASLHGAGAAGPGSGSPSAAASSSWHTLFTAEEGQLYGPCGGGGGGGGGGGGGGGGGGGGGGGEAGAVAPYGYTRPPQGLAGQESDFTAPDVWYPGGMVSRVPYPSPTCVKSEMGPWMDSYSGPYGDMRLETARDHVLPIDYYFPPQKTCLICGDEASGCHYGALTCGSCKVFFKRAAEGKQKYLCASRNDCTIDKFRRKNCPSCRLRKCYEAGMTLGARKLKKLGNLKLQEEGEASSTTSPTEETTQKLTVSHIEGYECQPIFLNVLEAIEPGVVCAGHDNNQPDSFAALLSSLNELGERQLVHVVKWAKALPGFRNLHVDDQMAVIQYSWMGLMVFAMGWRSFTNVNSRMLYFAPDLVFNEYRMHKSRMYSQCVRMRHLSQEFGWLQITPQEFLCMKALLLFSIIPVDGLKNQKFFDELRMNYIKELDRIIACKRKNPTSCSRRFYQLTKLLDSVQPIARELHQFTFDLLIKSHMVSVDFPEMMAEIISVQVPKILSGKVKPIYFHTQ

For the compound `O=[N+]([O-])c1cc(C(F)(F)F)c(Cl)c([N+](=O)[O-])c1Nc1ncc(C(F)(F)F)cc1Cl`, the AC50 in experiment [1] was 2.2 µM (active). Also, the outcome in experiment [1], in [2], in experiment [3], in experiment [4], in experiment [5] and in experiment [6] was inactive. In experiment [7], the result was inactive.
For `C#CCC1=C(C)C(OC(=O)C2C(C=C(C)C)C2(C)C)CC1=O` (stereo not drawn), the result in [1] and in experiment [3] was inactive. The AC50 was 7.01 µM (active) in [2] and 84.6 µM (active) in experiment [5].
For the compound `CC1(C(=O)Nc2ccc(O)c(Cl)c2Cl)CCCCC1`, the compound was called inactive in experiment [1], in [3] and in experiment [5]. In addition, in [2], the AC50 was 10.8 µM (active).
As to `CCOP(=O)(NC(C)C)Oc1ccc(SC)c(C)c1` (stereo not drawn), the compound was called inactive in experiment [1], in [3], in experiment [5], in experiment [8], in [6] and in experiment [7]. In addition, the AC50 in [2] is 8.8 µM (active).
Regarding `Cc1ccn2nc(S(=O)(=O)Nc3c(F)cccc3F)nc2n1`, the compound was called inactive in experiment [1], in experiment [2], in experiment [3] and in experiment [5].
With `Cc1cc(C2CC2)nc(Nc2ccccc2)n1`, the AC50 was 50 µM (active) in [1], 28.6 µM (active) in experiment [2] and 31.6 µM (active) in experiment [5]. The compound was classed as inactive in experiment [3] and in experiment [4].
In the case of `COc1cc(OC)nc(Sc2cccc(Cl)c2C(=O)O)n1`, the result in experiment [1], in experiment [2], in [3], in experiment [9] and in experiment [5] was inactive.
`CCOP(=S)(OCC)OC(Cl)C(Cl)(Cl)Cl` (stereo not drawn): the outcome in experiment [1], in [3] and in experiment [5] was inactive. In addition, in experiment [2], the AC50 is 50 µM (active).
Turning to `Nc1c(Cl)cc([N+](=O)[O-])cc1Cl`, the AC50 in experiment [1] was 70.8 µM (active); in experiment [4], 50 µM (active); in [5], 50 µM (active). The result in [2], in experiment [3], in experiment [9] and in [6] was inactive.
`CCOP(=S)(Oc1cnc(C(C)(C)C)nc1)OC(C)C` (stereo not drawn): the AC50 is 86.9 µM (active) in [1] and 1.89 µM (active) in experiment [2]. The call in experiment [3], in experiment [9] and in [5] was inactive.
Regarding `CCCSP(=O)(OCC)Oc1ccc(Br)cc1Cl` (stereo not drawn), the outcome in experiment [1] and in experiment [3] was inactive. Besides, the results for the AC50 in [2] and in [5] were 6.6 µM (active) and 1.31 µM (active), respectively.
Consider `CC(C)N(C(=O)SCC(Cl)=C(Cl)Cl)C(C)C`, for which the outcome in experiment [1], in [3] and in experiment [5] was inactive. In addition, in experiment [2], the AC50 was 29.1 µM (active).
Turning to `CCCCSP(=O)(SCCCC)SCCCC`, the compound was classed as inactive in experiment [1], in experiment [3], in experiment [5] and in experiment [6]. In addition, the AC50 in experiment [2] is 12 µM (active).
With `CNc1cnn(-c2cccc(C(F)(F)F)c2)c(=O)c1Cl`, the compound was classed as inactive in experiment [1], in experiment [3] and in [5]. For the same compound, the AC50 in experiment [2] was 13.6 µM (active).
On to `CC[C@H](C)[C@H]1O[C@]2(C=C[C@@H]1C)C[C@@H]1C[C@@H](C/C=C(\C)[C@@H](O[C@H]3C[C@H](OC)[C@@H](O[C@H]4C[C@H](OC)[C@@H](NC)[C@H](C)O4)[C@H](C)O3)[C@@H](C)/C=C/C=C3\CO[C@@H]4[C@H](O)C(C)=C[C@@H](C(=O)O1)[C@]34O)O2`, for which the compound was classed as inactive in experiment [1], in experiment [2], in experiment [3], in [4], in [5] and in [6].
Consider `CSc1nc(NC(C)C)nc(NC(C)C)n1`, for which the result in [1], in [3], in [4], in experiment [9], in experiment [5] and in experiment [6] was inactive. For the same compound, in experiment [2], the AC50 is 10.3 µM (active).
